Source: PubChem BioAssay
MsrA inh: bovine MsrA inhibition; inhibition, % at 15.5 µM; purified bovine MsrA, absorbance read-out; 0.75% of 360,000 active; AID 651718;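 further: 0% = vehicle wells with enzyme and 100% = reference inhibitor wells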
GC-A act: GC-A (human) enzyme activation. P16066. HEK293 GC-A cells, cGMP TR-FRET, EC30 ANP; 0% at EC30 ANP, 100% saturating ANP. activation, % at 10 µM. 0.14% of 370,000 active. AID 1671463; in the data active means activation above about 40%
GC-B act: GC-B (human) receptor activation; P20594; HEK293-GC-B cells, CNP EC30, cGMP TR-FRET; 0% at EC30 CNP, 100% saturating CNP; activation, % at 10 µM; 0.11% of 370,000 active;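 active means activation at 10 µM reaching about 35% in either raw or pattern-adjusted values, limit read from the data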
bovine MsrA act: activators of bovine methionine sulfoxide reductase A; AID 602163; 0.3% of 360,000 active; purified bovine MsrA, absorbance read-out; activation, % at 10.6 µM; in the data active means activation above about 7.5%;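 further: 0% = vehicle and 100% = reference activator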
MsrA inh confirm: confirmation of bovine MsrA inhibitors | shares compounds with MsrA inh | purified bovine MsrA, absorbance read-out | inhibition, % at 15.5 µM | 41% of 2,300 active | AID 651822;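 further: coupled to thioredoxin reductase with NADPH and selenocystamine and DMSO as substrate; 0% = vehicle only and 100% = full effect of reference inhibitor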
The depositor's hits bear a star; x = no result shown. The list is not random: actives were taken first. Their share in the collection is about 1.2%. Unless noted, no stated cut-off is given here; in the data, active means inhibition above about 4.5%; inactive means the rest.

SMILES	MsrA inh	GC-A act	GC-B act	bovine MsrA act	MsrA inh confirm
CCc1ccc(-n2ncc(Cl)c(Oc3ccc(OC)cc3)c2=O)cc1	x	13	3	x	x
CCN(CC)c1ccc(-c2nnc(SCC(=O)N(CCOC)c3c(N)n(CC(C)C)c(=O)[nH]c3=O)o2)cc1	5.3*	-1	-4	-6	4
O=C(N/N=C/c1ccco1)c1cc(=O)[nH]c2ccccc12	2	0	-1	-5	x
CC1(C)CC(=O)c2sc(N3CCCCC3)nc2C1	4	1	1	-8	x
Cc1ccc(S(=O)(=O)N2CC3(COC(C)(C)OC3)C[C@H]2CON2C(C)(C)CCCC2(C)C)cc1	x	-3	-8	x	x
Cc1[nH]c2ccccc2c1/C=N/NC(=O)c1cc(-c2cccs2)[nH]n1	4.7*	2	0	-10	3
Cn1c(=O)n(C)c2cc(/C=N/N=C3/NC(=O)C(CC(=O)O)S3)ccc21 (configuration not stated)	6.2*	1	-4	-8	6.7*
CC(C)(C)C(=O)Nc1ccc(F)cc1[N+](=O)[O-]	6.3*	-9	1	-3	7.5*
NS(=O)(=O)c1ccc(N/N=C/c2ccc(C(=O)O)cc2)c([N+](=O)[O-])c1	5.1*	-1	0	-6	4.9*
COc1cccc(CNC(=O)C[C@H]2CC[C@H]3[C@@H](COc4ccc(NC(=O)c5cccs5)cc4C(=O)N3C)O2)c1	x	1	-1	x	x
Cc1ccc(/C=N\NC(=O)/C(=C\Nc2nccc(C)n2)NC(=O)c2ccccc2)cc1	5.9*	11	6	-3	6.0*
CC1=C(c2ccc(F)cc2)[N+](=O)C(C)(C)N1[O-]	4.8*	-1	0	-11	0
COC(=O)C(NC(=O)c1ccccc1)=C1C=C(C)OC(C)=C1	5.3*	6	-6	0	4
COc1cc(/C=N/NC(=O)c2cc3ccccc3[nH]2)ccc1O	8.4*	-9	-9	-1	5.9*
COc1ccc(/C=C(/NC(=O)c2ccccc2)C(=O)N/N=C/c2ccncc2)cc1	6.0*	-3	-1	-3	4.9*
Cc1cccc(NC(=O)C2CCN(c3nnc(-n4cccc4)s3)CC2)c1C	x	-1	3	x	x
COc1ccc(/C=C\C(=O)c2c(O)ccc3c(C)cc(=O)oc23)cc1OC	5.2*	1	-3	-3	4
COc1ccc(CSC2=C(C#N)C(=O)NC3(CCCCC3)S2)cc1	5	5	5	-13	x
CCOC(=O)[C@@]12CCCC=C1N(CCc1ccc(Cl)cc1)C(=O)[C@H]2CC(=O)NCc1cccs1	x	2	-1	x	x
COc1ccc(-c2cc(=O)oc3cc(OCC(=O)NCC4CCC(C(=O)O)CC4)ccc23)cc1 (configuration not stated)	4.9*	1	-4	4	3
Cc1cccc(NC(=O)C2CCCN2S(=O)(=O)c2cccnc2)c1C (configuration not stated)	x	3	5	x	x
C/C(=N\NC(=O)c1cccnc1)c1cc2ccccc2o1	6.7*	3	2	-3	6.0*
Cc1ccc(NC(=O)C2CC3CCC2C3)cc1 (configuration not stated)	x	0	-4	x	x
O=S(=O)(N[C@@H]1CCCC[C@@H]1N1CCOCC1)c1ccc(Cl)cc1	x	-1	-3	x	x
COc1ccc(/C=N\N=C2/SC(CC(=O)O)C(=O)N2c2ccc(O)cc2)cc1OC (configuration not stated)	5.9*	-2	-1	-6	4.9*
SMILES	MsrA inh	GC-A act	GC-B act	bovine MsrA act	MsrA inh confirm
COCCCNC(=O)C(=O)N/N=C/c1cc2c(cc1Br)OCO2	5.0*	1	1	-3	3
C[C@H]1CCC/C=C/C(=O)c2c(cc(O)c(Cl)c2O)CC(=O)O1	x	3	-1	x	x
COc1ccc(/C=N/N=C2/NC(=O)C(CC(=O)O)S2)cc1OCc1ccc(Cl)cc1 (configuration not stated)	7.3*	0	2	-10	5.9*
O=C(NCCN1CCC(Cc2ccccc2)CC1)C1CCCN(S(=O)(=O)c2ccccc2[N+](=O)[O-])C1 (configuration not stated)	x	-2	-5	x	x
NC(=O)N/N=C/c1cn(-c2ccccc2)nc1-c1cccs1	1	-12	-7	-1	x
C=CCN1C(=O)[C@]2(OCCC=C[C@H]2C)c2cc(OC)ccc21	1	-7	-4	x	x
CN(C)/C=C1\N=C(c2ccc3c(c2)OCO3)OC1=O	6.1*	-3	-2	-6	5.7*
COc1ccc(/C=N/NC(=O)c2cc[n+]([O-])cc2)cc1OC	x	x	x	-3	x
Cc1c(Cl)cnc(NC(=O)COC(=O)c2ccc([N+](=O)[O-])s2)c1Cl	1	-5	-3	0	x
Nc1nc2nccc(-c3ccco3)n2n1	6.1*	0	-3	-5	3
O=C1CC(c2ccccc2)c2cc(O)ccc2O1 (configuration not stated)	-1	x	x	-13	x
Cn1cnc([N+](=O)[O-])c1S(=O)(=O)Nc1ccccc1	16*	-1	1	-2	8.1*
CC(=NN1CCN(c2ccccn2)CC1)c1ccccc1O	x	-3	-3	x	x
CN1C2=N[C@@H](c3ccc4ccccc4c3)CC(=O)N2/C(=C\c2ccccc2)[C@H]1c1ccccc1	x	-20	-23	x	x
CCCOc1nccc2c1n(C)c(=O)n2C	x	1	2	x	x
Cc1ccc(-c2nc(NCCN(C)C)c3ccccc3n2)cc1	0	1	-5	-8	x
COc1ccccc1NC(=O)CN(c1ccccc1)S(=O)(=O)c1ccccc1	-1	-6	-6	-13	x
CC(C)Oc1ccc(C(=O)N/N=C/c2ccc(-c3ccc(S(=O)(=O)Nc4ncccn4)cc3)o2)cc1	5	1	11	-3	x
NC(=O)N/N=C/c1ccc(-c2ccc(S(=O)(=O)Nc3ncccn3)cc2)o1	5.7*	2	7	-2	6.4*
CCOC(=O)c1nnn(-c2nonc2-n2cccc2)c1CN1CCC(C)CC1	0	-5	-7	-4	x
CCOC(=O)c1c(NC(=O)COC(=O)/C=C/c2ccco2)sc2c1CC(C)(C)NC2(C)C	8.7*	16	14	-3	15*
COc1cccc(-n2c(=O)c3ccccc3n3c(=S)[nH]nc23)c1	2	3	0	3	x
O=C(NNC(=S)Nc1cccc(C(F)(F)F)c1)c1ccncc1	4.8*	6	0	-2	1
COc1ccc(/C=N\NC(=O)/C(=C\Nc2nccc(C)n2)NC(=O)c2ccccc2)cc1	8.2*	-2	3	-2	7.7*
NS(=O)(=O)c1ccc(N/N=C/c2ccc[nH]2)c([N+](=O)[O-])c1	5.1*	-14	2	-10	5.5*
COc1cccc(C(=O)NCC(=O)OCC(=O)C(C)(C)C)c1	-1	-2	0	-14	x
CCCC1CCC2(CC1)CCC2OC(=S)NCc1cccc(F)c1 (configuration not stated)	x	-2	3	x	x
CC(=O)OC(=C(OC(C)=O)c1ccccc1)c1ccccc1	5.8*	-3	2	-2	6.0*
COc1cccc(C(C)(O)c2nc(-c3cccc(C(F)(F)F)c3)cs2)c1 (configuration not stated)	1	0	1	-5	x
